tim23-1 inh = tim23-1 yeast growth inhibition; S. cerevisiae tim23-1 growth, BacTiter-Glo luminescence, 24 h; inhibition, % at 20 µM; 1.3% of 330,000 active;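 active means growth inhibition of the mutant yeast at or above 50%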;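 further: temperature-sensitive mutant grown at 25 °C; plate controls were DMSO-treated mutant yeast for no effect and medium wells lacking yeast for full effect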
TIM10 inh = TIM10 yeast growth inhibition; inhibition, % at 10 µM; AID 463195; S. cerevisiae TIM10 strain growth, BacTiter-Glo luminescence, 24 h; 1.4% of 330,000 active;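 active means inhibition of 40% or more at the single tested concentration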;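 further: wild-type TIM10 isogenic control strain grown at permissive 25 °C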
Mdm2-MdmX inh = inhibitors of human Mdm2/MdmX interaction. SaOS-2 split-luciferase Mdm2/MdmX complementation, luminescence. inhibition, % at 8 µM. 3% of 330,000 active. AID 485346;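 active means inhibition of at least 50% at 8 µM in the primary screen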
Target sequence (O15151 whole entry, looked up): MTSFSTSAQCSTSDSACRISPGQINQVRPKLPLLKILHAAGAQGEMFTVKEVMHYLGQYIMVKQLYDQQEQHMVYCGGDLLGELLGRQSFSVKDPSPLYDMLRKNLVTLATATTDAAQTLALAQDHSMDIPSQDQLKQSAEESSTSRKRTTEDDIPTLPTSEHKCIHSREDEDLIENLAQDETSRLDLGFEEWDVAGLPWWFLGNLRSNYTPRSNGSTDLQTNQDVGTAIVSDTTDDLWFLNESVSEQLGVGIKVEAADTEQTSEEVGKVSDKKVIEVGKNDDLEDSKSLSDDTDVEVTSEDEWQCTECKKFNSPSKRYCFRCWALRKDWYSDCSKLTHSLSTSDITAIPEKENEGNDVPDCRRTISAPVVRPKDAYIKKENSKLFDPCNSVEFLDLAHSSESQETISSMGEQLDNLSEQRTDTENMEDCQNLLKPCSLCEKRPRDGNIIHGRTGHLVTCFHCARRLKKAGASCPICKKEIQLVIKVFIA
Target sequence (Q00987 whole entry, looked up): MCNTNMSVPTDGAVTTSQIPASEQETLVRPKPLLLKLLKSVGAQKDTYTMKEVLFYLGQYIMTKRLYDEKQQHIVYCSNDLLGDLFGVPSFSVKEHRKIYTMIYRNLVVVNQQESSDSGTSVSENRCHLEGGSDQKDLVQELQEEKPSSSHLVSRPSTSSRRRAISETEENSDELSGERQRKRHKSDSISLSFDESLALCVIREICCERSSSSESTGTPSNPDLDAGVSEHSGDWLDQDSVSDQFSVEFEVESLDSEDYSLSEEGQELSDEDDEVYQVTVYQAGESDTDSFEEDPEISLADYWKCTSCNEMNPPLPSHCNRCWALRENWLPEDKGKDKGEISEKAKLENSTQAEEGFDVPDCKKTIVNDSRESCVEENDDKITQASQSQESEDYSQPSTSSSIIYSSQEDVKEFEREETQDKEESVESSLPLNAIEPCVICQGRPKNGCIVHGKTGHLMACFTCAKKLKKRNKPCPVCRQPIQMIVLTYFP
MPTP block = blocks calcium-induced mitochondrial swelling. isolated mouse mitochondria, Ca2+ swelling absorbance, 30 min. inhibition, % at 10 µM. 1.4% of 360,000 active. AID 602449;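 active means inhibition of 50% or more, scaled per plate between neutral and stimulator controls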;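 further: 0% = DMSO wells given calcium and 100% = 1 mM EGTA wells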
tim10-1 inh = inhibits growth of tim10-1 mutant yeast. S. cerevisiae tim10-1 ts strain growth, BacTiter-Glo, 24 h. inhibition, % at 20 µM. 2.2% of 330,000 active;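 active means inhibition of at least 40%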;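 further: mutant grown at 25 °C; 0% = DMSO wells with yeast and 100% = wells holding no yeast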
MPTP counter = Rhodamine 123 counter-screen of mitochondrial pore hits; shares compounds with MPTP block; isolated mitochondria, membrane potential, Rhodamine 123 fluorescence; inhibition, % at 10 µM; 78% of 5,000 active; AID 624504; in the data active means inhibition above about 22%;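 further: 0% = DMSO vehicle and 100% = positive control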
MPTP abs DR = MPTP inhibition, dose response swelling confirmation. shares compounds with MPTP block. isolated mitochondria swelling, absorbance. IC50, µM. 58% of 780 active; in the data active means IC50 below about 20 µM
MPTP counter DR = counter-screen for mitochondrial permeability transition pore inhibitors, dose response. shares compounds with MPTP block. isolated mitochondria counterscreen, fluorescence read-out. IC50, µM. 49% of 780 active. AID 651564; in the data active means IC50 below about 80 µM
* marks the source's active call; other numbers are inactive results. Shown are actives, neighbours in structure and some others; about 6.3% of the full set was active somewhere.

Results for COCCNC(=O)c1cccc2c1-c1ccccc1C2=O ?
tim23-1 inh: 13; TIM10 inh: 7; Mdm2-MdmX inh: -24; MPTP block: -2; tim10-1 inh: -4

What do the screens show for `O=c1[nH]c2ccc(NC(=S)Nc3ccc(Cl)cc3)cc2[nH]1`?
tim23-1 inh: 15; TIM10 inh: 9; Mdm2-MdmX inh: -10; MPTP block: 56*; tim10-1 inh: 23; MPTP counter: 103*

What do the screens show for `O=[N+]([O-])c1ccc(NS(=O)(=O)c2ccc(Cl)c(Cl)c2)cc1`?
MPTP block: 86*; MPTP counter: 102*

How did COc1ccc(NC(=S)N2CCC(c3ccc(C)cc3)C2)cc1 (configuration not stated) do in these assays?
tim23-1 inh: 45; TIM10 inh: 28; Mdm2-MdmX inh: -22; MPTP block: 1; tim10-1 inh: 8

Results for O=C(NCc1ccc2c(c1)OCO2)c1c(-c2ccccc2)sc2ccccc12 ?
tim23-1 inh: -7; TIM10 inh: 4; Mdm2-MdmX inh: 8; MPTP block: 82*; tim10-1 inh: 21; MPTP counter: 79*

What do the screens show for `O=[N+]([O-])c1cc(NS(=O)(=O)c2ccc(Cl)nc2)ccc1Cl`?
tim23-1 inh: -13; TIM10 inh: 4; Mdm2-MdmX inh: 14; MPTP block: 85*; tim10-1 inh: -19; MPTP counter: 97*

How did CC[C@H](C)Cc1cn([C@@H](CCCCN)C(=O)NCCCCCCCCCCC(=O)N2CCNCC2)nn1 do in these assays?
tim23-1 inh: -12; TIM10 inh: -9; Mdm2-MdmX inh: -2; MPTP block: 89*; tim10-1 inh: -23; MPTP counter: -13

What do the screens show for `CSc1ccc(/C=N/NC(=O)CN2CCN(Cc3ccccc3)CC2)cc1`?
tim23-1 inh: 17; TIM10 inh: 8; Mdm2-MdmX inh: 5; MPTP block: 0; tim10-1 inh: 0

What do the screens show for `CCCNC(=O)C[C@@H]1CC[C@H]2NC[C@H](O)COC[C@@H]2O1`?
MPTP block: 2

Results for CCCCN1CCCCC1(C)C(=O)NCc1cccs1 (configuration not stated) ?
MPTP block: -1

What do the screens show for `COCCn1c(-c2cccs2)nc2nc3ccccc3nc21`?
tim23-1 inh: 27; TIM10 inh: 14; Mdm2-MdmX inh: 26; MPTP block: 1; tim10-1 inh: 18

What do the screens show for `CCOc1ccc(N(C)S(=O)(=O)c2ccc(C)c(C(=O)OCC(=O)c3c[nH]c4ccccc34)c2)cc1`?
tim23-1 inh: 7; TIM10 inh: 20; Mdm2-MdmX inh: 32; MPTP block: 51*; tim10-1 inh: 15; MPTP counter: 30*

What do the screens show for `CCN1/C(=C/c2cc[n+](C)cc2)C=Cc2cc(C)ccc21`?
MPTP block: 67*; MPTP counter: 70*

What do the screens show for `CC(C)C[C@H]1CN(CCCC[C@@H]2CNC(=O)C(=O)N2Cc2ccccc2)C(=O)C(=O)N1CCC1CCCCC1`?
MPTP block: -3

How did CC[C@]12c3[nH]c4ccc(Cl)cc4c3CCN1C(=O)[C@@H](CC(=O)NC(C)(C)C)C[C@@H]2C(=O)N1CCN(C(=O)c2ccco2)CC1 do in these assays?
tim23-1 inh: 17; TIM10 inh: 3; Mdm2-MdmX inh: 45; MPTP block: 1; tim10-1 inh: 6

Results for CCCCOC(=O)c1[nH]c2c(c1C)C(=O)CC(c1cc(OC)c(OC)c(OC)c1)C2 (configuration not stated) ?
tim23-1 inh: 18; TIM10 inh: 11; Mdm2-MdmX inh: 26; MPTP block: 70*; tim10-1 inh: 18; MPTP counter: 90*

What do the screens show for `Cc1ccc2nc(SCc3ccc([N+](=O)[O-])cc3)nc(C)c2c1`?
tim23-1 inh: 10; TIM10 inh: -2; Mdm2-MdmX inh: 3; MPTP block: 1; tim10-1 inh: 7

How did CCOc1ccccc1C(=O)NCC(=O)N(C)CC(=O)Nc1ccc(N2CCOCC2)cc1 do in these assays?
MPTP block: 1

How did CC1(C(=O)Nc2ccc3[nH]ncc3c2)CCN1C(=O)C/C=C/c1ccccc1 (configuration not stated) do in these assays?
MPTP block: 0

What do the screens show for `O=C1CCCC2=C1C(c1ccc(Cl)cc1)C1C(=O)c3ccccc3C1=N2` (configuration not stated)?
tim23-1 inh: 12; TIM10 inh: 12; Mdm2-MdmX inh: 30; MPTP block: 55*; tim10-1 inh: 23; MPTP counter: 36*

What do the screens show for `Cc1noc(C)c1C(=O)N1CCC1(C)C(=O)NS(=O)(=O)c1cccc(OC(F)F)c1` (configuration not stated)?
MPTP block: 0

What do the screens show for `Cc1sc2ncnc(NCc3ccco3)c2c1C`?
tim23-1 inh: 8; TIM10 inh: -8; Mdm2-MdmX inh: 39; MPTP block: 3; tim10-1 inh: -9

Results for CCOC(=O)COn1c(-c2cccc(Cl)c2)nc2ccc([N+](=O)[O-])cc21 ?
tim23-1 inh: 29; TIM10 inh: 10; Mdm2-MdmX inh: 4; MPTP block: 57*; tim10-1 inh: 32; MPTP counter: 81*

What do the screens show for `NS(=O)(=O)c1ccc(NC(=S)NC2CCCCCC2)cc1`?
tim23-1 inh: 24; TIM10 inh: 12; Mdm2-MdmX inh: -1; MPTP block: 0; tim10-1 inh: 27

What do the screens show for `CCN(CC)S(=O)(=O)c1cccc(NC(=O)CNc2cccc(S(=O)(=O)N3CCCC3)c2)c1`?
tim23-1 inh: 14; TIM10 inh: 17; Mdm2-MdmX inh: 29; MPTP block: 90*; tim10-1 inh: 15; MPTP counter: 101*

Results for COc1ccc(CCNC(=O)Nc2cccc([N+](=O)[O-])c2)cc1 ?
tim23-1 inh: 2; TIM10 inh: 6; Mdm2-MdmX inh: 8; MPTP block: 85*; tim10-1 inh: -5; MPTP counter: 83*

Results for O=C(Nc1ccc2ccccc2c1)c1ccccc1O ?
tim23-1 inh: 17; TIM10 inh: 11; Mdm2-MdmX inh: 25; MPTP block: 98*; tim10-1 inh: 13; MPTP counter: 92*

How did O=[N+]([O-])c1ccc2c(c1)CO[C@@]21O[C@H](CCO)C[C@H](O)[C@H]1O do in these assays?
MPTP block: 0

What do the screens show for `O=S1(=O)N[C@@H](Cc2ccccc2)COc2ccc(Cl)cc21`?
MPTP block: 0

What do the screens show for `CC(=O)NC(c1ccccc1)c1nc(-c2ccc3ccccc3c2)cs1` (configuration not stated)?
MPTP block: -1

What do the screens show for `COc1ccc(-c2[nH]c(-c3cc(OC)c4c(c3)OCO4)nc2-c2ccccc2)cc1`?
tim23-1 inh: 33; TIM10 inh: 29; Mdm2-MdmX inh: 26; MPTP block: 95*; tim10-1 inh: 30; MPTP counter: 69*

How did COc1cc(NC(=S)Nc2ccc(Br)cc2Cl)c(OC)cc1Cl do in these assays?
tim23-1 inh: 21; TIM10 inh: 36; Mdm2-MdmX inh: -38; MPTP block: 90*; tim10-1 inh: 39; MPTP counter: 89*
